Drawing on PubChem BioAssay (NCATS), this text covers Potency for seven molecules.

Results filed as inconclusive are left out. Where a call stands in place of a potency, no number is given. Calls of active or inactive are those of the source. Calls follow the shape of the dose curve; as a rule, active = well fitted inhibition curve with a large enough effect; inconclusive = small, poorly fitted or top-dose-only effect; inactive = no such curve, though single readings can be large or run the other way.

One test concerns the target Retinal dehydrogenase 2 (Homo sapiens) (UniProt O94788). Kind of test: qHTS for Inhibitors of the Aldehyde Dehydrogenase Family (ALDH1A2) Confirmation screens (AID 2061314). Also: nearly all actives have a fitted effect of over 65% in size. Also: potency is read from the fitted curve at half-maximal effect. Conditions: ALDH1A2 enzyme inhibition qHTS confirmation; series mostly up to 45.9 µM. For orientation: Quantitative high-throughput screening tests each substance at several concentrations.
As for `CCOC(=O)N1CCC(CN(Cc2ccc(Cl)cc2)Cc2ccc([N+](=O)[O-])s2)C1` (centres undefined), the Potency result was “inactive”.

Regarding `O=C(NNc1ccccc1)c1ccncc1`, the Potency result was “inactive”.

For the molecule `COc1cc2c(cc1NS(=O)(=O)c1ccc(Br)cc1C)n(C)c(=O)n2C`, the Potency is 20.1 µM (active).

Take `CC[n+]1c(/C=C/C=C2/N(C)c3ccccc3C2(C)C)sc2ccccc21`: the Potency is 12.7 µM (active).

In another test the target is Retinaldehyde dehydrogenase 3 (Homo sapiens) (UniProt P47895). Kind of test: qHTS for Inhibitors of the Aldehyde Dehydrogenase Family (ALDH1A3) Primary screen (AID 2061315). Conditions: ALDH inhibition qHTS; series mostly up to 56 µM.
With `Cn1c(N2CCCCS2(=O)=O)nc(C(=O)NCc2ccc(F)cc2)c(O)c1=O`, the Potency result was “inactive”.

For the molecule `CC(C)c1ccc2c(c1)CCC1[C@](C)(C(=O)O)CCC[C@]21C` (some centres undefined), the Potency result is “inactive”.

`COC(CCc1ccc(O)cc1)CC(=O)CCc1ccc(O)cc1` (centres undefined): the Potency result was “inactive”.

On to `CCOC(=O)N1CCC(CN(Cc2ccc(Cl)cc2)Cc2ccc([N+](=O)[O-])s2)C1` (centres undefined), for which the Potency entry was “inactive”.

The next test deals with Aldehyde dehydrogenase 1A1 (Homo sapiens) (UniProt P00352). Kind of test: qHTS for Inhibitors of the Aldehyde Dehydrogenase Family (ALDH1A1) Confirmatory screens (AID 2061316). Also: nearly all actives have a fitted effect of over 65% in size. Also: potency is read from the fitted curve at half-maximal effect. Particulars: ALDH inhibition qHTS; series mostly up to 47.3 µM.
`Cn1c(N2CCCCS2(=O)=O)nc(C(=O)NCc2ccc(F)cc2)c(O)c1=O`: the Potency entry is “inactive”.

Consider `CC(C)c1ccc2c(c1)CCC1[C@](C)(C(=O)O)CCC[C@]21C` (some centres undefined), for which the Potency entry is “inactive”.

Consider `COC(CCc1ccc(O)cc1)CC(=O)CCc1ccc(O)cc1` (centres undefined), for which the Potency entry was “inactive”.

For `O=C(NNc1ccccc1)c1ccncc1`, the Potency result was “inactive”.

Consider `COc1cc2c(cc1NS(=O)(=O)c1ccc(Br)cc1C)n(C)c(=O)n2C`, for which the Potency result is “inactive”.

On to `CC[n+]1c(/C=C/C=C2/N(C)c3ccccc3C2(C)C)sc2ccccc21`, for which the Potency was 12.7 µM (active).
